Results published in PubChem BioAssay (NCI).
Compounds without any hit were thinned out: in the full panel of roughly 83,000, 20% have a hit.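 Cells were grown in 96-well plates and exposed to the test compound at a single concentration for 48 hours; results are reported as percent growth, with values below 10 considered active.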 Active and inactive are the calls of the source.

Test system: OVCAR-4 ovarian
Assay: NCI-60 one-dose screen, 48 h (100 = growth as untreated, 0 = no growth, -100 = all killed)
Conditions: 10 µM
Description: Growth inhibition of the OVCAR-4 human tumor cell line is measured as a screen for anti-cancer activity. Cells are grown in 96 well plates and exposed to the test compound for 48 hours. Compounds are tested at a single concentration, which is 10^-5 M for most compounds. The reported endpoint is percent growth (GI% or GIPRCNT), where numbers from 0 - 100% represent growth inhibition, and numbers from -100% - 0 represent cell death. For example, a value of 40 represents 60% growth inhibition. A value of 0 means no net growth occurred over the course of the experiment. A value of -40 indicates 40% of cells at the beginning of the experiment died by the end of the experiment. A value of -100 means all cells are dead at the end of the experiment.
NCI-60 Human Tumor Cell Lines Screen was performed using the standard one-dose NCI protocol, which is described in more detail at https://dtp.cancer.gov/discovery_development/nci-60/default.htm.
Compounds with GIPRCNT values below 10 were considered active. Activity score was based on GIPRCNT using the following formula: […]
Score is 0 for GIPRCNT values of 100 or above, 50 for GIPRCNT values of 0, and 100 for GIPRCNT values of -100.

SMILES	growth
c1cc2ccc1CNCCN1CCNCc3ccc(cc3)Oc3ccc(cc3)CNCCN(CCNCc3ccc(cc3)O2)CCNCc2ccc(cc2)Oc2ccc(cc2)CNCC1	-77.6% (active)
Brc1ccc(-c2nnc3c4[nH]ccc4ncn23)cc1	91.1% (inactive)
O=[N+]([O-])c1cccc(/C=C/c2ccc3ccccc3n2)c1	38.9% (inactive)
C=CCCCCOc1ccccc1-c1cnc(OCCCCC=C)n1C	97.9% (inactive)
CC1(C)CC(=O)c2c(ccc(C(=O)C[C@@H](N)CO)c2N)O1	71.1% (inactive)
COc1ccc(/C=C(/C(=O)c2ccc(Cl)cc2)C(=O)C(F)(F)F)cc1	96.3% (inactive)
Nc1ccc(NC(=O)c2ccccc2)c2c1C(=O)c1ccccc1C2=O	103% (inactive)
Clc1ccc2nc(-c3ccc(-c4ccc(/C=N/NC5=NCCN5)cc4)s3)cn2c1	87.1% (inactive)
COc1ccc2c3ccnc(C(F)(F)F)c3n(CCCCN)c2c1	74.6% (inactive)
O=C(N/N=C1\c2ccccc2-c2cccc(C(=O)O)c21)c1ccc(O)cc1	101% (inactive)
C[C@@H]1C[C@H]2C(=O)O[C@@H](C)[C@H](NC(=O)[C@H](Cc3cc(F)cc(F)c3)NC(=O)Nc3ccc(C4CC4)cc3F)C(=O)N3CCC[C@H]3C(=O)N3CCCC[C@H]3C(=O)N[C@@H](C)C(=O)N2C1	7.8% (active)
COc1ccc(/C=C2\N=C(Nc3ccccc3)N(NC(=O)c3ccccn3)C2=O)cc1	90% (inactive)
O=C(O)c1cc([N+](=O)[O-])ccc1Br	99.2% (inactive)
Nc1cc(Cl)cc2cccnc12	117% (inactive)
CC(C)CCNCC(C)(C)O	115% (inactive)
COc1cc(-c2cc(-c3ccc(Nc4ncnc5cc(Cl)ccc45)cc3)nc(N3CCCCC3)n2)cc(OC)c1OC	106% (inactive)
CSc1nc2c(c(=O)n1C)C1(C(=O)N(Cc3ccccc3)c3ccccc31)c1c(nc(SC)n(C)c1=O)N2	99.5% (inactive)
CCCCC(CC)COC(=O)C[N+](C)(C)CCOC(c1ccccc1)c1ccccc1 (stereo not given)	22.9% (inactive)
O=C(O)CC1CCCCC1c1ccccc1 (stereo not given)	109% (inactive)
CC(C)OC(=O)Nc1cc(F)c(F)cc1F	103% (inactive)

SMILES	growth
CCOc1ccccc1/C=N\Nc1ccc(S(=O)(=O)c2ccc(N/N=C/c3ccccc3OCC)cc2)cc1	96.6% (inactive)
COc1cc(C)cc2oc3oc(=N)c(C(=O)c4ccccc4)cc3c(=O)c12	105% (inactive)
O=C1CC(c2ccccc2)Cc2nc3ccc(Br)cc3cc21 (stereo not given)	47% (inactive)
ClC1=C(Cl)C(Cl)=C(Cl)C1=Cc1ccccc1	-20.3% (active)
COC(=O)c1cc2c(=O)[nH]cc3c2c(n1)CCC3	103% (inactive)
COc1cc2c(cc1OCCCCCOc1ccc(-n3c(C)nc4ccccc4c3=O)cc1)N=C[C@@H]1CCCN1C2=O	-27.8% (active)
Nc1nc(Nc2ccccc2)c2ncn(Cc3ccc4c(c3)OCO4)c2n1	66.9% (inactive)
COC(=O)c1c(C)[nH]c(/C=C2\N=C(c3ccc[nH]3)C=C2OC)c1C	-67.2% (active)
NC(=O)c1c(NC(=O)COC(=O)Cc2ccccc2F)sc2c1CCC2	114% (inactive)
O=C1/C(=C/c2ccc(OCc3ccccc3)cc2)Oc2cc(OCCN3CCCCC3)ccc21	61.2% (inactive)
N#Cc1c(Cl)nc(SCC2CO2)nc1-c1ccccc1 (stereo not given)	103% (inactive)
C[C@]12CCc3c(ccc4cc(O)ccc34)[C@@H]1CC[C@H]2O	96.1% (inactive)
O=C1NC(=O)C(Cc2ccccc2)(Cc2ccccc2)N1	91.2% (inactive)
CC1(C)C(=NO)C(C)(C)C1=NO	115% (inactive)
Cc1ccc(N)c(O)c1	84.2% (inactive)
O=S(=O)(NCCCNc1nccc(-c2c(-c3cccc(F)c3)nc3occn23)n1)c1cccc2ccccc12	34.6% (inactive)
O=C(O)c1ccccc1C(F)(F)F	101% (inactive)
CC(C)C1=NOC(=O)C1=Cc1cn(-c2ccccc2)nc1-c1ccccc1	95.4% (inactive)
COc1ccc(-c2cc(-c3ccccc3)nc(SCCCCCC(=O)NO)n2)cc1	80.1% (inactive)
CC(C)C1=NOC(=O)C1=Cc1cn(-c2cccnc2)nc1-c1ccccc1	103% (inactive)
